Laboratory results published in PubChem BioAssay (Tox21).
Records with an inconclusive call do not appear. The source made the active and inactive calls. Unless noted, the call rests on the fitted dose curve; in most records, active means well fitted curve in the direction sought with a large enough effect in the repeat runs; inconclusive means weak or mixed curves; inactive means no such curve, though single readings can be large; an effect the other way counts as inactive or inconclusive.

What was measured:
[1] = molecular target: Thyrotropin receptor (Homo sapiens) (UniProt P16473); experiment: qHTS assay to identify small molecule antagonists of the thyroid stimulating hormone receptor (TSHR) signaling pathway (AID 1259385; calls by dose curve; further: nearly all actives have a fitted effect of over 20% in size; further: potency means the concentration at half of the fitted maximal effect)
Chain of Thyrotropin receptor (Homo sapiens) (P16473 whole entry, looked up): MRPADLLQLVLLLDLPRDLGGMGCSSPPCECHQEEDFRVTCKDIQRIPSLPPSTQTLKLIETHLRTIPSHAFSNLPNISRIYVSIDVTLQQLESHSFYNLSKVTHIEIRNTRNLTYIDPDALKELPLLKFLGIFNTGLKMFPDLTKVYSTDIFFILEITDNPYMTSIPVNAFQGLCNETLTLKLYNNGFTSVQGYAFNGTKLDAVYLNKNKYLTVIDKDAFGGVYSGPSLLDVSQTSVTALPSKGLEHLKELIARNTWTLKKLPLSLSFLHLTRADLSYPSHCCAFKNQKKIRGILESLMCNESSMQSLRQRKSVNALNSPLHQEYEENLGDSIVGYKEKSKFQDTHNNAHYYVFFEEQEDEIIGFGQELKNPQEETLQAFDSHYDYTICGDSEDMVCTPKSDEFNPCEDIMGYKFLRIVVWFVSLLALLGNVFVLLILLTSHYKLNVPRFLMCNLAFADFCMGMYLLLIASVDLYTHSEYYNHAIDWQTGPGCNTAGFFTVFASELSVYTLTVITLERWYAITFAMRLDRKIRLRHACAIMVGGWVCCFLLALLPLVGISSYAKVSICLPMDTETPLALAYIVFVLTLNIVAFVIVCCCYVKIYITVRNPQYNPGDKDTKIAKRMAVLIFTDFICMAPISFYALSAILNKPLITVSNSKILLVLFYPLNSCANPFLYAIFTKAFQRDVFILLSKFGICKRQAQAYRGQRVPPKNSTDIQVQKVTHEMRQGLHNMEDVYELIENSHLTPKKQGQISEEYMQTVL
Summary of the method: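 Antagonist mode: compound-treated TSHR-expressing HEK293 cells were stimulated with 1.5 ng/mL TSH (final) in presence of Ro20-1724 for 30 min at RT. HTRF cAMP detection after 1 h; each compound tested at 15 concentrations, triplicate.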

[2] = qHTS assay to identify small molecule agonists of the estrogen receptor alpha (ER-alpha) signaling pathway in the presence of an antagonist - cell viability counter screen (AID 1259386);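 further: series mostly up to about 92 µM; cells exposed to compounds for 22 h at 37 °C before the viability read; nearly all actives have a fitted effect of over 30% in size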
Summary of the method: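 Cytotoxicity was measured in parallel with the ERE-luciferase agonist screen, in the same wells. The cells were VM7Luc4E2, which endogenously express ER-alpha, and treatment was with compounds plus 10.0nM ICI-182,780 for 22hr.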

[3] = molecular target: Progesterone receptor (Homo sapiens) (UniProt P06401); experiment: qHTS assay to identify small molecule agonists of the progesterone receptor (PR) signaling pathway (AID 1346784; calls by dose curve; further: nearly all actives have a fitted effect of over 30% in size)
Chain of Progesterone receptor (Homo sapiens) (P06401 whole entry, looked up): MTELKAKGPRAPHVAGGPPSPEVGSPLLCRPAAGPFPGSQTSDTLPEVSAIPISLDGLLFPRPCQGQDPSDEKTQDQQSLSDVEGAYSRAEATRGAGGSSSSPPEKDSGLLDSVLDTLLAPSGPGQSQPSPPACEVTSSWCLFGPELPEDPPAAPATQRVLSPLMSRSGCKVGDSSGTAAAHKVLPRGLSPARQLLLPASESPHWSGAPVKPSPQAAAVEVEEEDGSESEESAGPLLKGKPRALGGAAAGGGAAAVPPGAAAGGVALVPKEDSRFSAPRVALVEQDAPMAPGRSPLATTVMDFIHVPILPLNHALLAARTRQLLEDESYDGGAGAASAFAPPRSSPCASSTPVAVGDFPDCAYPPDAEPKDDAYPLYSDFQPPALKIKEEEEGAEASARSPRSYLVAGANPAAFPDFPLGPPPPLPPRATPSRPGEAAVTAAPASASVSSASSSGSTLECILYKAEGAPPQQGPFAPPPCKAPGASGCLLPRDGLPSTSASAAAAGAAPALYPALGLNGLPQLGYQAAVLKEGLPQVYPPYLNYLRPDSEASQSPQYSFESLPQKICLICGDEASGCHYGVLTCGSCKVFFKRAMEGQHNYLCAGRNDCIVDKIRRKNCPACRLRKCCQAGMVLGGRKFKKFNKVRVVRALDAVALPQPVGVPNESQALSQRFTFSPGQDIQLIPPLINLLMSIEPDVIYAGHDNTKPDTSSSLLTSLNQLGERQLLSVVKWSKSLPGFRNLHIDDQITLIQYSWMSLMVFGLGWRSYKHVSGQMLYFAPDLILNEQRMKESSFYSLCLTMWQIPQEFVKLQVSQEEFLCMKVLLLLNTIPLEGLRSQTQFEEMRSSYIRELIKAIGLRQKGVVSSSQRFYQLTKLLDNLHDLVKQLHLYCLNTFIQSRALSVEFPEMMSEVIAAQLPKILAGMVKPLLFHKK
Summary of the method: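 PR-UAS-bla HEK 293T cells carrying a UAS-driven beta-lactamase reporter were seeded in medium with 2% charcoal-stripped FBS, preincubated 6 hr at 37C, then exposed to compounds in DMSO for 16 hr; agonism was read by LiveBLAzer B/G FRET fluorescence.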

[4] = qHTS assay to identify small molecule antagonists of the progesterone receptor (PR) signaling pathway - cell viability counter screen (AID 1346798); further: nearly all actives have a fitted effect of over 50% in size; further: potency means the concentration at half of the fitted maximal effect
Summary of the method: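 PR-UAS-bla HEK293T cells in medium with 2% charcoal-stripped FBS were treated with compounds plus R5020 for 16 hr at 37C. Cell viability was then read by CellTiter-Glo luminescence after 30 min at room temperature in the same wells.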

[5] = qHTS assay to identify small molecule agonists of the progesterone receptor (PR) signaling pathway - cell viability counter screen (AID 1346799; calls by dose curve; further: nearly all actives have a fitted effect of over 45% in size; further: potency means the concentration at half of the fitted maximal effect)
Summary of the method: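 PR-UAS-bla HEK293T cells, 3,000 per well in medium with 2% charcoal-stripped FBS, were preincubated 6 hr at 37C, then exposed to compounds for 16 hr; viability was read as CellTiter-Glo luminescence after 30 min at room temperature.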

[6] = qHTS assay to identify small molecule antagonists of the TGF-beta/Smad signaling pathway - cell viability counter screen (AID 1346824); further: nearly all actives have a fitted effect of over 50% in size
Summary of the method: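 Cytotoxicity counter-screen run in the same wells as the beta-lactamase Smad reporter read: CellTiter-Glo luminescence after 30 min at room temperature. HEK 293T SBE-bla cells had 5 hr compound exposure at 37 C with TGF-beta1 (0.25 ng/mL stock).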

[7] = qHTS assay to identify small molecule agonists of the TGF-beta/Smad signaling pathway - cell viability counter screen (AID 1346829); further: top concentration of the series differs between compounds; nearly all actives have a fitted effect of over 45% in size
Summary of the method: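 Compound-treated SBE-bla HEK 293T cells (5 hr, 37 C) were assessed for viability with CellTiter-Glo in parallel with the reporter read.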

[8] = qHTS assay to identify small molecule agonists of the TGF-beta/Smad signaling pathway (AID 1346859; active means well fitted activation curve with a large enough effect in the signal ratio in the repeat runs, not every such curve was filed as active; the % refers to the signal ratio; further: series mostly up to about 77 µM)
Summary of the method: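 HEK 293T cells stably carrying a beta-lactamase reporter driven by the Smad binding element were seeded overnight, exposed to DMSO-dissolved compounds for 5 hr at 37 C, 5% CO2, then loaded with FRET substrate for 2 hr at room temperature.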

[9] = molecular target: Thyrotropin-releasing hormone receptor (Homo sapiens) (UniProt P34981); experiment: qHTS assay to identify small molecule antagonists of the thyrotropin-releasing hormone receptor (TRHR) signaling pathway (AID 1346877; active means well fitted inhibition curve with a large enough effect in the repeat runs, not every such curve was filed as active; further: series mostly up to about 51 µM)
Chain of Thyrotropin-releasing hormone receptor (Homo sapiens) (P34981 whole entry, looked up): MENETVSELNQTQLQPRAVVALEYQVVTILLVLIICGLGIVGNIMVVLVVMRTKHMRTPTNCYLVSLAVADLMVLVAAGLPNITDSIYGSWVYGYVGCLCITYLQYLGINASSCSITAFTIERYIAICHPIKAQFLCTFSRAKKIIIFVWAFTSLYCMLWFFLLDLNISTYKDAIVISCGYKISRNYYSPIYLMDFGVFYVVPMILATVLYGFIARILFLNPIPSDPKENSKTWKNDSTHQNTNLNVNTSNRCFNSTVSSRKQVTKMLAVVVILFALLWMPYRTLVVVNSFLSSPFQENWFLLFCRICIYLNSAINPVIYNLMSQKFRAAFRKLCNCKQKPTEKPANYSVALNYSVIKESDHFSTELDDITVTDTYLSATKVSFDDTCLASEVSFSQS
Summary of the method: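 Antagonism is measured as suppression of the calcium response to 1 nM TRH in TRHR-HEK293 cells that have been dye-loaded for 2 h at 37 °C after overnight plating. Each compound is tested at 15 concentrations in triplicate.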

[10] = molecular target: Progesterone receptor (Homo sapiens) (UniProt P06401); experiment: qHTS assay to identify small molecule antagonists of the progesterone receptor (PR) signaling pathway (AID 1346795; active means well fitted inhibition curve with a large enough effect in the signal ratio in the repeat runs, not every such curve was filed as active; the % refers to the signal ratio; further: potency means the concentration at half of the fitted maximal effect)
Summary of the method: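 PR-UAS-bla HEK293T cells carrying a UAS-driven beta-lactamase reporter were plated in medium with 2% charcoal-stripped FBS and rested 6 hr at 37C. Compounds were added with 1 nM R5020 (final) for 16 hr, then FRET substrate loaded 2 hr at room temperature.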

Measured: Potency

CCCCC/C(=C\c1ccccc1)CO
not listed: [10]
inactive: all other assays above

CNCCCC1c2ccccc2C=Cc2ccccc21
active: [1] 26.6 µM | [4] 21.1 µM | [5] 10.6 µM
not listed: [10]
inactive: all other assays above

NC(=O)Nc1ccc(Cl)c(Cl)c1
not listed: [10]
inactive: all other assays above

COC(=O)CC(=O)C(C)(C)C
inactive: [1] | [2] | [3] | [6] | [7] | [8]

Cc1occc1C(=O)Nc1ccc(C(=O)N2CCC(F)(F)/C(=C\C(=O)N3CCC(N4CCCCC4)CC3)c3ccccc32)cc1
not listed: [4] | [5]
inactive: all other assays above

CC1=CC(O)CC(C)(C)C1 (stereo not given)
not listed: [9] | [10]
inactive: all other assays above

Cc1ccnc2ccccc12
not listed: [2] | [4]
inactive: all other assays above

CCOC(=N)CC(=O)OCC
active: [4] 17.2 µM
not listed: [3] | [5] | [10]
inactive: all other assays above

CC(=O)[C@H]1CC[C@H]2[C@@H]3C=CC4=CC(=O)CC[C@@]4(C)[C@@H]3CC[C@]12C
not listed: [3] | [4]
inactive: all other assays above

CC(=O)Oc1ccc2c(c1)CC[C@@H]1[C@@H]2CC[C@]2(C)[C@@H](O)CC[C@@H]12
not listed: [3] | [4] | [10]
inactive: all other assays above

CN1C(=O)CC(C)(c2ccccc2)C1=O (stereo not given)
not listed: [2]
inactive: all other assays above

CC1CC(=O)NN=C1c1ccc(NCC(C)(C)NCC(O)COc2cc(Cl)ccc2C#N)cc1 (stereo not given)
not listed: [2]
inactive: all other assays above

CCOC(=O)/C=C/C(=O)O
not listed: [2] | [4]
inactive: all other assays above

COc1cc2c(N3CCN(C(=O)Nc4ccc(OC(C)C)cc4)CC3)ncnc2cc1OCCCN1CCCCC1
not listed: [2]
inactive: all other assays above

CCCOC(=O)c1ccc(C(=O)OCCC)nc1
not listed: [3] | [8] | [10]
inactive: all other assays above

CC1C2CC(CC2C2CCCC(O)C2)C1(C)C (stereo not given)
not listed: [3] | [4] | [10]
inactive: all other assays above

CCOC(=O)OCC
not listed: [2]
inactive: all other assays above

CCC(Cc1ccccc1)(C(=O)c1ccc(N2CCOCC2)cc1)N(C)C (stereo not given)
inactive: [1] | [3] | [7] | [8] | [9]
active: [10] 48.6 µM

ON(Cc1ccccc1)Cc1ccccc1
not listed: [2]
inactive: all other assays above

CC(C)CCCCCCOC(=O)CCCCC(=O)OCCCCCCC(C)C
not listed: [2] | [9]
inactive: all other assays above

O=C1NCCN1
not listed: [2] | [9]
inactive: all other assays above

O=C(/C=C/c1ccccc1)OCCCc1ccccc1
not listed: [2] | [4] | [9]
inactive: all other assays above

COc1ccc(CCC(=O)c2c(O)cc(O[C@@H]3O[C@H](CO)[C@@H](O)[C@H](O)[C@H]3O[C@@H]3O[C@@H](C)[C@H](O)[C@@H](O)[C@H]3O)cc2O)cc1O
not listed: [2]
inactive: all other assays above

c1cc[c]([Bi]([c]2ccccc2)[c]2ccccc2)cc1
inactive: [1] | [2] | [6] | [7] | [8] | [9]

C[N+]1(C)CCC(=C(c2ccccc2)c2ccccc2)CC1
not listed: [2]
inactive: all other assays above

CC(N)CN (stereo not given)
not listed: [2]
inactive: all other assays above

CN(C)C(=O)Nc1ccc(Oc2ccc(Cl)cc2)cc1
active: [10] 34.4 µM
not listed: [2] | [4] | [5]
inactive: all other assays above
